Source: PubChem BioAssay (NCI)
This is part of a sample that, as a whole, favours compounds with a hit. Of some 79,000 tested, about 15% had one in any assay. The source made the active and inactive calls. Rule as the data show it: active = growth inhibition above about 70%; inactive = the rest.

Key:
[1] = NCI Yeast Anticancer Drug Screen. Data for the rad50 strain (AID 155);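 also: 0% = growth of vehicle-only cultures of the same strain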; details: S. cerevisiae rad50 strain growth inhibition; at 50.0 µM; hits give high values
How it was run: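 Growth of the mutant yeast was measured after compound exposure and referenced to vehicle-treated cultures.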

[2] = NCI Yeast Anticancer Drug Screen. Data for the mec2-1 strain (AID 157); details: S. cerevisiae mec2-1 strain, at 50.0 µM, hits give high values
How it was run: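 Using mec2-1 yeast: add compound, measure growth, express inhibition versus vehicle-treated cultures.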

[3] = NCI Yeast Anticancer Drug Screen. Data for the sgs1 mgt1 strain (AID 161);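 also: 0% = growth of cultures given vehicle only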; details: S. cerevisiae sgs1 mgt1 strain, at 50.0 µM, hits give high values
How it was run: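 This yeast growth screen uses a strain with defined DNA-repair lesions; compound-treated growth is compared with vehicle-treated growth.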

[4] = NCI Yeast Anticancer Drug Screen. Data for the cln2 rad14 strain (AID 165);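 also: 0% = growth equal to vehicle treated cultures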; details: S. cerevisiae cln2 rad14 strain, at 50.0 µM, hits give high values
How it was run: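 Yeast strain cln2 rad14, bearing defects in cell cycle control and DNA repair, serves as the test system; values reflect growth inhibition compared with vehicle.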

[5] = NCI Yeast Anticancer Drug Screen. Data for the bub3 strain (AID 167); details: S. cerevisiae bub3 mutant strain, at 50.0 µM, hits give high values
How it was run: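 Whole-cell yeast assay. The mutant strain was incubated with compounds, and growth inhibition was determined by comparison with vehicle-treated cells.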

[6] = NCI Yeast Anticancer Drug Screen. Data for the mlh1 rad18 strain (AID 175); details: S. cerevisiae mlh1 rad18 strain growth inhibition; at 50.0 µM; hits give high values
How it was run: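 Steps: expose repair-defective yeast to compound; measure growth; express inhibition against vehicle-treated controls.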

Measured: growth inhibition

O=C(Oc1ccc(S(=O)(=O)F)cc1Cl)c1ccc([N+](=O)[O-])cc1
inactive: [2] 68% | [5] 60%
active: [1] 92.5% | [3] 94.7% | [4] 92.8% | [6] 93.7%

COP1(=O)OCC(C)(C)CO1
inactive: [1] 16.4% | [2] -2.05% | [3] 12.7% | [4] 13.9% | [5] -1.55% | [6] 35.8%

N.O=S(=O)(O)O.[Al]
inactive: [1] 6.55% | [2] 7.45% | [3] 4.85% | [4] -3.8% | [5] -5.1% | [6] -2.4%

CP(O)(=S)C1CCCCC1 (centres undefined) (tested in a mixture with another compound)
inactive: [1] 26.8% | [2] 1.1% | [3] -4.85% | [4] 5.3% | [5] 18.7% | [6] 13.8%

COC(=O)N/N=C(\C)C(CN(C)C)C(c1ccccc1)c1c(O)c2ccccc2oc1=O (centres undefined)
inactive: [1] 35.4% | [2] 28.9% | [3] 47% | [4] 34.6% | [5] 49.4% | [6] 34.1%

CCC1(CC(C)O)C(=O)NC(=O)NC1=O (centres undefined)
inactive: [1] 6.9% | [2] -2.45% | [3] -20% | [4] -37.7% | [5] -0.65% | [6] -23.1%

[Ni+2].[S-]CC[S-]
inactive: [1] 0.4% | [2] 12.4% | [3] -8.75% | [4] 1.95% | [5] 0.4% | [6] -4.85%

CC(=O)O[C@H]1CCC2[C@@H]3CCC4c5nonc5CC[C@]4(C)C3CC[C@@]21C (some centres undefined)
inactive: [1] 28.4% | [2] 5.55% | [3] 22.9% | [4] 35.1% | [5] 27.6% | [6] 17.9%

CCCCC(CC)C(O)P(=O)(OCC)OCC (centres undefined)
inactive: [1] -0.55% | [2] 19% | [3] -2.3% | [4] -21.9% | [5] 23.7% | [6] 9.9%

Clc1cccc2c(N3CC3)cnnc12
inactive: [1] 17.6% | [2] -1.3% | [3] -13.3% | [4] 1.4% | [5] -16.6% | [6] -2.55%

CCOC(=O)C1Oc2ccc([N+](=O)[O-])c3c2C1(O)CCC3 (centres undefined)
inactive: [1] 7.2% | [2] 1.3% | [3] 5.8% | [4] 26.6% | [5] -8.8% | [6] -6.65%

COc1cc(Cl)c(OP(=O)(OC)OC)cc1Cl
inactive: [1] -3.8% | [2] 9.4% | [3] 12.3% | [4] -1.9% | [5] -1.05% | [6] 5.75%

O=C(/C=C/c1ccc([N+](=O)[O-])cc1Cl)Nc1cccc(S(=O)(=O)F)c1
inactive: [1] 6% | [2] 16.8% | [3] -0.35% | [4] 18.2% | [5] -6.3% | [6] -8.2%

CCCCCCCCCCNP(=S)(NCCCCCCCCCC)c1ccccc1
inactive: [1] 26.8% | [2] 4.7% | [3] 27.9% | [4] -19.8% | [5] -14.8% | [6] 2.6%

Cc1nc(N)sc1S(=O)(=O)F
inactive: [1] -41.9% | [2] -29.7% | [3] -21.6% | [4] -14.1% | [5] -29.4% | [6] -5.15%

CO[C@@]12[C@@H]3N[C@@H]3CN1C1=C(C(=O)C(NCC3CCCO3)=C(C)C1=O)[C@@H]2COC(N)=O (some centres undefined)
inactive: [1] 24.9% | [2] 16.6% | [3] 6.25% | [4] 17.1% | [5] 3.95% | [6] 23.6%

CCOP(=O)(OCC)OCC
inactive: [1] -4.1% | [2] -12.8% | [3] 19% | [4] -11.8% | [5] -1.15% | [6] 21.7%

[Cl][Hg][c]1ccccc1N=Nc1ccccc1I
active: [1] 99.2% | [2] 98.8% | [3] 99.2% | [4] 98.8% | [5] 99.3% | [6] 99.2%

C=C[CH2][Sn]([CH3])([CH3])[CH2]C=C
inactive: [1] 11.1% | [2] 4.35% | [3] 2.75% | [4] -19.4% | [5] -12.6% | [6] 4.75%

Cc1ccc(C(=O)C2C(c3ccccc3)N2Cc2ccccc2)cc1 (centres undefined)
inactive: [1] 13.8% | [2] 7.85% | [3] 35.4% | [4] -10.3% | [5] 30.6% | [6] 14.7%

C=C(C)C1C2CC3(C)C4(CO4)C4OC4C3(O)C1C(=O)O2 (centres undefined)
inactive: [1] 13.3% | [2] -16.4% | [3] 14.8% | [4] 4.2% | [5] 5.35% | [6] -47.2%

CC(C)(C)c1ccc(OP(=O)(Oc2ccccc2)Oc2ccccc2)cc1
inactive: [1] 15.9% | [2] 0.05% | [3] -8.15% | [4] -30.9% | [5] 24.1% | [6] 33.9%

O=S(=O)(O)O.[Co+2].[NH-]CC[NH-].[NH-]CC[NH-].[NH-]CC[NH-]
inactive: [1] 11.1% | [2] 21.9% | [3] 9.75% | [4] 17.8% | [5] 3.2% | [6] 1%

Nc1nc(N)c2n[nH]nc2n1
inactive: [1] -18.5% | [2] -6.45% | [3] -22.1% | [4] -105% | [5] 3.55% | [6] -15.3%

C#CCOC(C(=O)OC1CCN(C)CC1)(c1ccccc1)c1ccccc1
inactive: [1] -3.5% | [2] -11.8% | [3] -6.45% | [4] -36.9% | [5] 0.3% | [6] -1.95%

Clc1ccc(C2ON2c2ccccc2)cc1 (centres undefined) (tested in a mixture with another compound)
inactive: [1] 3.1% | [2] 14.6% | [3] 16.2% | [4] 4.45% | [5] -8.4% | [6] 18.2%

Cc1cc(-n2c(C)nc3ccccc3c2=O)on1
inactive: [1] -35.1% | [2] -15.7% | [3] -4.15% | [4] -47.5% | [5] 8.9% | [6] 3.75%

O=C(O)CN(CCN(CC(=O)O)CC(=O)O)CC(=O)O.[Cl][Pd][Cl]
inactive: [1] 41.7% | [2] 51.5% | [3] 48.2% | [4] 21.7% | [5] 44.6% | [6] 62%

O=C(O)CN(CCN(CC(=O)O)CC(=O)O)CC(=O)O.[Ni+2]
inactive: [1] -29.2% | [2] -23% | [3] -11.5% | [4] -15% | [5] 0.4% | [6] -19.9%

CCN(CC)C1=C(N(CC)CC)C(N(CC)CC)=C(N(CC)CC)C1=O.[C-]#[O+].[C-]#[O+].[C-]#[O+].[Fe]
inactive: [1] -45.6% | [2] -13.2% | [3] -22.1% | [4] -2.65% | [5] -16.6% | [6] -33.8%

NC(=O)C(CBr)NCc1ccccc1 (centres undefined)
inactive: [1] -0.1% | [2] -13.6% | [3] -6.15% | [4] -27.8% | [5] 6.7% | [6] -10.6%

CCOP(=O)(N=S=O)OCC
inactive: [1] 5.75% | [2] -13.5% | [3] -4.05% | [4] -28.2% | [5] 7.95% | [6] -2.2%

CCOP(=S)(OCC)Oc1ccccc1
inactive: [1] -3.8% | [2] -14.5% | [3] -15.2% | [4] -7.6% | [5] -20.9% | [6] 3.5%

CN(C)c1ccc(C(=O)CCCN2CCC3(CC2)C(=O)NCN3c2ccccc2)cc1
inactive: [1] -13.9% | [2] 8.95% | [3] 5.9% | [4] -40.8% | [5] -1.05% | [6] -11.5%

O=C1C=C2c3ccccc3CC(C(=O)O)C2CC1 (centres undefined)
inactive: [1] -20.5% | [2] -14.2% | [3] -3.45% | [4] -22.9% | [5] 2.3% | [6] 9%

CC1c2[nH]c3ccccc3c2CCN1C (centres undefined)
inactive: [1] 4.2% | [2] -21.7% | [3] 7.8% | [4] 13.5% | [5] -6.95% | [6] 12.3%

Cc1nn(C)pc1P(C)(=S)n1nc(N(C)C)np1 (centres undefined)
inactive: [1] -2.65% | [2] -19.1% | [3] 0.65% | [4] 0.2% | [5] -7.55% | [6] -7.75%

O=[N+]([O-])c1ccc([As](=O)(O)c2cccc([N+](=O)[O-])c2)cc1
inactive: [1] 0.8% | [2] 1.3% | [3] 0.65% | [4] -28.9% | [5] 38.9% | [6] 7.4%

CCCC(C)C1(C)C(=O)NC(=O)N(C)C1=O (centres undefined)
inactive: [1] 4.35% | [2] 18.1% | [3] 0.15% | [4] 11.8% | [5] 1.05% | [6] -11.9%
